Screening data: PubChem, several laboratories
In the library only some 3.8% were active in any assay of this set; here they are far more common.
Beta apoptosis = inhibitors of cytokine-induced beta cell apoptosis, primary screen, luminescence; protection from apoptosis, % (concentration not given with the values); INS-1E cytokine-induced death, ATP luminescence, 48 h; percent of positive-control rescue, neutral wells zero; actives 0.8% (n = 300,000);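 active = Every replicate reaches about 75%, or at least half do and their mean reaches it too, limit read from the data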;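 also: 0% = cytokine-treated negative control wells and 100% = positive control rescue; higher means more ATP so stronger rescue from cytokine killing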
697 NFkB inh = inhibitors of PMA/ionomycin-induced NF-kB reporter, 697 cells, primary screen, B-cell NF-kB inhibitor project, cell-based, luminescence, uHTS. 697 B-cell NF-kB luciferase reporter, 16 h. inhibition, % at 4 µM. actives 0.33% (n = 330,000); in the data active = inhibition above about 35%
NTR1 ag = agonists of human NTR1, primary screen, imaging, U2OS cells, beta-arrestin-GFP, high content | Neurotensin receptor type 1 (Homo sapiens), P30989 | NTR1-U2OS beta-arrestin-GFP spot imaging, agonist mode | activation, % at 20 µM | actives 0.17% (n = 330,000) | AID 493036, 2011;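 active = activation at or above 40% of the spot to cytoplasm intensity ratio, with at least 20 cells analyzed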;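 also: 0% = DMSO without peptide and 100% = 100 nM NTR1 peptide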
Bfl-1 A1 inh = caspase 3/7 activation in MEF A1-2A-BIM cells, primary screen, A1 inhibitor project, cell-based, luminescence, HTS; caspase activation, % (concentration not given with the values); AID 2462, 2010; actives 0.066% (n = 330,000); Caspase-Glo 3/7 luminescence, 3 h; percent of clofoctol response, vehicle zero;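 active = over half of replicate activation scores above 10%, or exactly half above 10 with the replicate mean above 10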
Jurkat NFkB inh = inhibitors of induced NF-kB luciferase reporter, primary screen, TCR NF-kB activation inhibitor project, cell-based, luminescence, uHTS | actives 0.53% (n = 330,000) | AID 435003, 2010 | inhibition, % at 4 µM | Jurkat, PMA/ionomycin-induced NF-kB luciferase reporter; in the data active = inhibition above about 50%
Mdm2 MdmX PPI = inhibitors of human Mdm2-MdmX association, primary screen, cell-based, luminescence, split luciferase, SaOS-2, uHTS; Protein Mdm4 (Homo sapiens) + E3 ubiquitin-protein ligase Mdm2 (Homo sapiens), …; SaOS-2 split-luciferase Mdm2/MdmX complementation; inhibition, % at 8 µM; actives 3% (n = 330,000);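 active = inhibition of at least 50% at 8 µM in the primary screen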
Target sequence (O15151 whole entry, looked up): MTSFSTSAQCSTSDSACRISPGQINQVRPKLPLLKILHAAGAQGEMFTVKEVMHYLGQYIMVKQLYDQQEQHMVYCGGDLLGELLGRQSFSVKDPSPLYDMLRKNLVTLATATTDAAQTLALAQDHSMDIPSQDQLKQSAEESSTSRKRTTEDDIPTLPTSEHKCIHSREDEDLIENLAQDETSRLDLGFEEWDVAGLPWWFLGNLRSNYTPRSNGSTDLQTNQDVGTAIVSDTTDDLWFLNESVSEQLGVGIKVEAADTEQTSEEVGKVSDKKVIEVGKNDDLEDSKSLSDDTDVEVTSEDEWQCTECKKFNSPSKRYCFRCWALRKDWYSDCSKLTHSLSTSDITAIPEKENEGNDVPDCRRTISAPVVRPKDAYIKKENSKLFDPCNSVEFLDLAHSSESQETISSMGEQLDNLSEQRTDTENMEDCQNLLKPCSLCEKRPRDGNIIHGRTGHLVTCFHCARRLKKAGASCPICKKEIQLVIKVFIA
Target sequence (Q00987 whole entry, looked up): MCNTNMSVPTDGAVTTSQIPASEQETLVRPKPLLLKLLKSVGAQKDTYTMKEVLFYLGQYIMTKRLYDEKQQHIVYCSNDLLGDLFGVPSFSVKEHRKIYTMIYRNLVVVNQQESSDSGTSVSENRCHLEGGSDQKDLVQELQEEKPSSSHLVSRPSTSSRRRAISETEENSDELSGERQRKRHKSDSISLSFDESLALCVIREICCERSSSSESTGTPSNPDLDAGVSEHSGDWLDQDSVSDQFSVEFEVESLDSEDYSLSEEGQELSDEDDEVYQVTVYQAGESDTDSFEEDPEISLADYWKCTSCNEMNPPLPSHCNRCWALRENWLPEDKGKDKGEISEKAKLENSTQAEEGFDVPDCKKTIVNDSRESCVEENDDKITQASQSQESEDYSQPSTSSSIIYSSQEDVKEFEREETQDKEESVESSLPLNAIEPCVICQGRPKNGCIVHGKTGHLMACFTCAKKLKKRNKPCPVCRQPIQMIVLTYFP
697 NFkB conf = PMA/ionomycin-induced NF-kB reporter inhibitors, 697 retest, confirmation, B-cell NF-kB inhibitor project, cell-based, luminescence, single concentration; shares compounds with 697 NFkB inh; 697 B-cell NF-kB luciferase, 16 h; inhibition, % at 4 µM; actives 35% (n = 2,000); AID 449746, 2010; in the data active = inhibition mostly above about 28%, no sharp cut-off; inactive = mostly below about 22%
* marks the source's active call; other numbers are inactive results; i = inactive; · = no result shown.

SMILES | Beta apoptosis | 697 NFkB inh | NTR1 ag | Bfl-1 A1 inh | Jurkat NFkB inh | Mdm2 MdmX PPI | 697 NFkB conf
O=C(O)CN1C(=O)C(=O)N(Cc2ccc(C(F)(F)F)cc2)C1=O | 0.3 | · | · | 0.1 | · | · | ·
Cc1oc(-c2ccc(Cl)cc2)nc1CN1CCCC(C(=O)NC2CC2)C1 (centres undefined) | -2.3 | -2.4 | 1.4 | -1.3 | 9.6 | 9.9 | ·
COc1ccc(NC(=O)c2nnn(Cc3cccc(F)c3)c2N)c(OC)c1 | 11.3 | 35.4* | -1.3 | -0.3 | 16.5 | 29.3 | 39.3*
C1CCC(c2nn3c(-c4n[nH]c5c4CCC5)nnc3s2)CC1 | -1.1 | -4.6 | 3.9 | -0.1 | -3.6 | 28.5 | ·
CCC(=O)N1c2ccccc2[C@@H](N(C(C)=O)c2ccccc2)C[C@H]1C | · | 50.6* | -0.7 | 0.9 | 5.4 | 45.1 | 37.9*
O=C(c1ccccc1Cl)N1CCNCC1 | · | -7.0 | 0.4 | 0.0 | -7.3 | 17.9 | ·
CCN1C(=O)c2cccc3c(NC(=O)C(C)(C)C)ccc1c23 | · | 10.9 | -0.6 | 0.0 | -1.7 | 16.8 | ·
CC(C)Cc1nnc(NC(=O)C2=COCCO2)s1 | 0.3 | -67.8 | -0.6 | 0.8 | -27.5 | 8.8 | ·
Cc1ccc(-n2sc3ccccc3c2=O)cc1 | 25.1 | -36.4 | -0.6 | -10.0 | -25.1 | 29.1 | ·
O=C(CC1SC(N2CCOCC2)=NC1=O)Nc1ccc(Cl)c(C(F)(F)F)c1 (centres undefined) | -14.2 | -6.7 | 3.1 | 0.9 | 8.4 | -16.4 | ·
CCCNc1nc2nc3ccccn3c(=O)c2cc1C(=O)NCCN1CCOCC1 | 0.1 | 22.3 | -1.9 | 0.9 | 3.4 | -9.2 | ·
O=C(CSc1ncn[nH]1)Nc1ccc(Cl)c(Cl)c1 | -7.2 | 35.2* | 0.6 | -1.6 | 5.2 | 19.2 | 17.1
O=C(c1n[nH]c2ccccc12)N1CCN(S(=O)(=O)c2ccc(Cl)cc2)CC1 | 4.9 | 8.5 | -2.5 | 0.0 | -4.1 | 1.2 | ·
COc1cc2[nH]c(=S)n(CC3CCCO3)c(=O)c2cc1OC (centres undefined) | -1.3 | 37.1* | 0.1 | -0.8 | 2.0 | 18.5 | 22.6
Cc1ccc(NC(=O)CSc2nc3c([nH]c4ccccc43)c(=O)n2C)cc1 | 55.1 | 8.9 | 19.8 | -0.1 | 4.0 | 37.7 | ·
Oc1cc(O)cc(-c2cc3ccc(O)cc3o2)c1 | -4.5 | 38.3* | 1.0 | 0.3 | -74.3 | -28.3 | 34.6*
CC(C)(C)C(=O)NNC(=O)c1cnccn1 | -1.2 | 45.3* | -2.1 | 0.2 | 0.5 | 4.3 | 10.2
COc1ccc(NC(=O)CN(C)C(=O)C2(c3ccccc3)CCCC2)cc1 | 27.1 | 71.0* | -0.9 | 0.7 | 12.4 | 15.8 | 72.1*
COc1ccccc1NC(=O)C(=O)N/N=C(\C)CC(=O)Nc1ccccc1C(F)(F)F | -6.5 | -7.9 | -0.2 | -0.5 | -4.9 | -15.7 | ·
CCc1ccccc1NC(=O)CSc1nnc([C@@H]2CCCN2C(=O)OC(C)(C)C)o1 | -2.9 | 35.7* | -0.8 | -0.2 | -14.6 | -1.9 | 16.0
CCOC(=O)C1=C(C)NC(C)=C(C(=O)OCC)C1C(=O)OCC(=O)NCc1ccccc1OC | -0.9 | -16.4 | 2.0 | -0.7 | -2.3 | -5.2 | ·
COc1ccc(N2CC(C(=O)N/N=C/c3c[nH]c4ccccc34)CC2=O)cc1 (centres undefined) | -8.5 | -9.2 | -1.6 | -0.6 | -2.7 | -6.4 | ·
CC(Cc1c[nH]c2ccccc12)C(=O)NCc1ccco1 (centres undefined) | · | 9.2 | -0.5 | 0.8 | -2.8 | 12.3 | ·
Cc1[nH]nc(-c2ccc(O)cc2O)c1Oc1ccccc1 | 1.4 | -28.5 | 2.4 | 0.4 | 19.9 | 39.1 | ·
Cc1nnc2ccc(-c3ccc(NC(=O)Cc4cccs4)cc3)nn12 | 0.0 | 35.8* | 0.0 | 0.2 | 0.8 | 38.8 | 22.1
SMILES | Beta apoptosis | 697 NFkB inh | NTR1 ag | Bfl-1 A1 inh | Jurkat NFkB inh | Mdm2 MdmX PPI | 697 NFkB conf
CCN(CC)S(=O)(=O)c1ccc(/C=C/C(=O)OCC(=O)NCc2ccco2)cc1 | -7.7 | -18.0 | 1.5 | -0.3 | -4.0 | -18.8 | ·
CC1=NN(c2ccc(C(=O)O)cc2)C(=O)/C1=C/c1ccc(-c2ccccc2F)o1 | -14.7 | -9.5 | 20.8 | 0.4 | 2.5 | 8.9 | ·
CCn1c(=O)cc(OCC(=O)N(C)C2CCCCC2)c2ccccc21 | -3.3 | 39.0* | 2.9 | -0.5 | -2.1 | -11.2 | 43.9*
CCn1c(=O)cc(OCC(=O)Nc2ccc(OC)c(OC)c2)c2ccccc21 | -7.1 | 35.8* | -1.1 | -0.2 | 6.6 | 30.1 | 37.4*
CCc1ccc(-c2nc(NC(=O)c3ccc(OCC(=O)Nc4ccc(F)cc4)c(OC)c3)sc2C)cc1 | -6.0 | -14.7 | -0.2 | 1.0 | 5.5 | 2.3 | ·
CN(C)CC/C=C1\c2ccccc2Sc2ccc(Cl)cc21 | -4.3 | -2.4 | 1.0 | -0.1 | -6.1 | 42.3 | ·
CC(C)C(NC(=O)C1CCCCC1)C(=O)NC1CCCC(C)C1C (centres undefined) | -1.5 | 7.4 | 0.0 | 1.3 | 3.6 | -6.7 | ·
O=[N+]([O-])c1ccn(-c2nc(-c3ccccc3)cc(C(F)(F)F)n2)n1 | -7.7 | 38.9* | 1.9 | -0.2 | -10.8 | 21.9 | 2.6
Cc1ccc(C(=O)c2cccc(N)c2)cc1C | -3.6 | 36.6* | -1.3 | -2.4 | -4.7 | 7.2 | -11.8
CN(c1ccccc1)S(=O)(=O)c1ccc2c(c1)OCCO2 | 12.1 | -19.5 | -2.0 | -2.0 | -15.9 | -14.4 | ·
COc1ccc(S(=O)(=O)N2CCOCC2)cc1NC(=O)CCOc1ccc(C(C)(C)C)cc1 | · | -21.3 | 2.5 | · | 10.5 | 22.2 | ·
NC(=S)N/N=C/c1ccc2cccc(OCc3ccccc3)c2n1 | 0.8 | 3.9 | 2.8 | -0.1 | -8.9 | 35.0 | ·
CCN(CC(=O)Nc1c(F)cccc1F)C(=O)C1CCN(S(=O)(=O)c2ccc(F)cc2)CC1 | 0.2 | 10.0 | -0.5 | -0.2 | -7.8 | -11.0 | ·
CCOC(=O)c1c(S(=O)(=O)NCC(=O)Nc2ccccc2OC)c(C)n(C)c1C | -11.2 | 3.2 | -0.9 | -0.9 | 1.2 | 34.2 | ·
O=C(CSc1nnc(CNC(=O)c2c(F)cccc2Cl)o1)NCc1ccccc1 | -4.9 | -19.3 | -0.6 | 0.1 | -13.0 | 11.9 | ·
Cc1csc(NC(=O)CSc2nsc(SCC(=O)Nc3nc(C)cs3)c2C#N)n1 | 0.2 | -86.5 | 2.9 | 0.3 | -146.3 | -84.1 | ·
C=CCN(c1ccc(Br)cc1C(=O)OC)S(C)(=O)=O | 0.1 | 2.7 | 0.1 | -0.5 | 1.1 | -28.4 | ·
OCCN1CCN(Cc2cc(Cl)c3cccnc3c2O)CC1 | 2.6 | -11.0 | 1.1 | 0.5 | -2.5 | 44.3 | ·
